# The panel holds about 79,000 compounds, 15% with a hit somewhere; the sample as a whole holds those more often. Calls of active or inactive are those of the source. Cut-off read from the data, not from the text of the source: active = growth inhibition above about 70%; inactive = the rest.
# Assay: NCI Yeast Anticancer Drug Screen. Data for the mec2-1 strain (AID 157)
# Conditions: S. cerevisiae mec2-1 strain, at 50.0 µM, stronger effect = higher value
# Method in brief: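 Using mec2-1 yeast: add compound, measure growth, express inhibition versus vehicle-treated cultures.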
row,SMILES,growth inhibition
1,CSC(=S)Nc1cc(C)ccn1,70.3% (active)
2,CC(C)c1cc(C(C)C)c(O)c(C([O-])[O-])c1.CC(C)c1cc(C(C)C)c(O)c(C([O-])[O-])c1.CC(C)c1cc(C(C)C)c(O)c(C([OH2+])[OH2+])c1.CC(C)c1cc(C(C)C)c(O)c(C([OH2+])[OH2+])c1.[Cu+2].[Cu+2].[OH3+].[OH3+],38.1% (inactive)
3,Cc1cc(I)ccc1N,88.2% (active)
4,CC(Br)C(=O)c1ccc2cc(Br)c3ccccc3c2c1 (stereo unspecified),27.4% (inactive)
5,O=C(Nc1ccccc1)OCCc1ccc(Cl)c(Cl)c1,95.3% (active)
6,O=Cc1cccc2ccc3ccccc3c12,99.5% (active)
7,O=[N+]([O-])CC(SCc1ccccc1)c1ccc2c(c1)OCO2 (stereo unspecified),91.7% (active)
8,CC1(Cl)CC(O)C2(CC1Br)C1(C)OC1C1OC1(Br)C2(C)C (stereo unspecified),59.2% (inactive)
9,Cc1cc(O)cc(O)c1N=Nc1ccc([N+](=O)[O-])cc1,36.1% (inactive)
10,CCCCCCCCCCCCCC[N+](C)(CC(=O)[O-])Cc1ccccc1 (stereo unspecified),99.1% (active)
11,CC1=NN(c2cccc(Cl)c2)C(=O)C1,56.1% (inactive)
12,CC(=O)OCc1ccc(O)c(C=O)c1,56.9% (inactive)
13,Cc1ccc2ccc3cccc4ccc1c2c34,4.75% (inactive)
14,Cc1nc(-[n+]2nc(-c3ccncc3)nn2-c2ccccc2)sc1C,78.5% (active)
15,C(CCSC1=NCCN1)CSC1=NCCN1 (tested in a mixture with another compound),99.5% (active)
16,CCCCCCCCCCC(=O)Cl,7.75% (inactive)
